Among the test systems are SR leukemia; RPMI-8226 leukemia; OVCAR-8 ovarian; OVCAR-5 ovarian; OVCAR-4 ovarian; SK-OV-3 ovarian; IGROV1 ovarian; OVCAR-3 ovarian; HS 578T breast; NCI/ADR-RES ovarian.
Experiment in all cases: NCI-60 one-dose screen, 48 h (100 = growth as untreated, 0 = no growth, -100 = all killed)
Holding throughout (settings): 10 µM unless noted

This is part of a sample that, as a whole, favours compounds with a hit. Of some 83,000 tested, about 20% had one in any assay.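 48-hour exposure, single concentration, 96-well plates; percent growth endpoint where 0 means no net growth. Active: below 10.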 Unmarked numbers belong to inactive results. Active and inactive are the calls of the source.

Take `CCc1ncnc2c1ccn2C(C)c1ccc(OC)c(F)c1` (stereo not given): the growth with SR leukemia was 16.5%; in the assay with RPMI-8226 leukemia, 37.2%; with OVCAR-8 ovarian, 49.2%; with OVCAR-5 ovarian, 88.1%; with OVCAR-4 ovarian, 54.9%; in the assay on SK-OV-3 ovarian, 53.6%. Also, the growth with IGROV1 ovarian was 54.9%; in the assay on OVCAR-3 ovarian, 34.8%; in the assay with HS 578T breast it was 69.2%; in the assay on NCI/ADR-RES ovarian, 44.6%.
Regarding `Cc1[nH]c(C(=O)Nc2ccccc2OC2CCNCC2)c(Cl)c1Cl`, the growth was 10.1% with SR leukemia; -45.2% (active) in the assay on RPMI-8226 leukemia; 1.61% (active) in the assay on OVCAR-8 ovarian; 68.7% with OVCAR-5 ovarian; -72.8% (active) in the assay with OVCAR-4 ovarian; 109% in the assay with SK-OV-3 ovarian. Moreover, the growth in the assay with IGROV1 ovarian was 48.4%; with OVCAR-3 ovarian, -77.7% (active); in the assay with HS 578T breast it was -19.1% (active); with NCI/ADR-RES ovarian it was 33.8%.
Take `OCCn1cc(-c2nc(-c3c[nH]c4ncccc34)cs2)c2cc(F)ccc21`: the growth is 22% in the assay on SR leukemia; 53.6% in the assay with RPMI-8226 leukemia; 80.2% in the assay on OVCAR-8 ovarian; 84.3% in the assay with OVCAR-5 ovarian; 52.4% in the assay on OVCAR-4 ovarian; 70.1% in the assay on SK-OV-3 ovarian. The growth is 44.7% in the assay on IGROV1 ovarian, 81% in the assay with OVCAR-3 ovarian, 70.9% in the assay on HS 578T breast and 82.6% in the assay on NCI/ADR-RES ovarian.
Consider `CCC(C)N(CCNc1cc(OC)cc2cccnc12)CC(C)C` (stereo not given), for which the growth is 85.4% with SR leukemia; 70.3% with RPMI-8226 leukemia; 90.9% in the assay on OVCAR-8 ovarian; 99.6% with OVCAR-5 ovarian; 16.4% with OVCAR-4 ovarian; 95.1% with SK-OV-3 ovarian. Further, the growth with IGROV1 ovarian was 53.6%; in the assay on OVCAR-3 ovarian it was 65.2%; with HS 578T breast, 110%; in the assay on NCI/ADR-RES ovarian, 83.5%.
Turning to `O=S(=O)(Nc1cc(Cl)ccc1Cl)c1ccc(-c2cnc(C3CC3)o2)cc1`, the growth is 16.5% in the assay on SR leukemia; 31% in the assay on RPMI-8226 leukemia; 56.2% in the assay on OVCAR-8 ovarian; 72.1% in the assay on OVCAR-5 ovarian; 52.5% in the assay on OVCAR-4 ovarian; 52% with SK-OV-3 ovarian. For the same compound, the growth in the assay with IGROV1 ovarian is 39.3%; with OVCAR-3 ovarian it was 5.34% (active); with HS 578T breast, -2.43% (active); in the assay on NCI/ADR-RES ovarian, 26%.
As for `O=C1Nc2ccc(C(=O)O)cc2/C1=N/c1nnc(Sc2ccccc2)s1`, the growth in the assay on SR leukemia was 87.8%; in the assay on RPMI-8226 leukemia, 99.1%; in the assay on OVCAR-8 ovarian, 98.8%; in the assay with OVCAR-5 ovarian it was 113%; in the assay on OVCAR-4 ovarian it was 111%; in the assay on SK-OV-3 ovarian, 109%. Besides, the growth was 99.7% in the assay with IGROV1 ovarian, 105% in the assay with OVCAR-3 ovarian, 96.8% in the assay on HS 578T breast and 110% in the assay on NCI/ADR-RES ovarian.
In the case of `O=C(Nc1ccccc1)Nc1ncnc2c1ncn2-c1ccc(Cl)cc1`, the growth in the assay on SR leukemia was 74.1%; with RPMI-8226 leukemia it was 100%; with OVCAR-8 ovarian, 83.7%; with OVCAR-5 ovarian it was 74.5%; with OVCAR-4 ovarian, -29.6% (active); in the assay with SK-OV-3 ovarian it was 75.4%. The growth was 78.5% in the assay on IGROV1 ovarian, 99.5% in the assay on OVCAR-3 ovarian, 79.8% in the assay on HS 578T breast and 74.6% in the assay on NCI/ADR-RES ovarian.
In the case of `Oc1c(Br)cc(Br)c2ccc(Cn3cc(-c4ccccc4C(F)(F)F)nn3)nc12`, the growth is 2.33% (active) in the assay on SR leukemia; 45.4% with RPMI-8226 leukemia; 92.9% with OVCAR-8 ovarian; 100% with OVCAR-5 ovarian; 79.4% in the assay on OVCAR-4 ovarian; 116% in the assay on SK-OV-3 ovarian. In addition, the growth in the assay with IGROV1 ovarian was 107%; in the assay with OVCAR-3 ovarian it was 51.5%; in the assay on HS 578T breast, 105%; in the assay with NCI/ADR-RES ovarian, 105%.
As to `CN(C)CCNC(=O)c1cc2c3cc(Cl)ccc3[nH]c2c2ncccc12`, the growth with SR leukemia was -17.6% (active); in the assay on RPMI-8226 leukemia it was -11% (active); in the assay with OVCAR-8 ovarian, 19%; in the assay on OVCAR-5 ovarian, 32.7%; in the assay on OVCAR-4 ovarian, 34.1%; in the assay on SK-OV-3 ovarian it was 46.1%. The growth in the assay on IGROV1 ovarian is 20.9%; in the assay on OVCAR-3 ovarian, 0.195% (active); with HS 578T breast it was 24.2%; in the assay on NCI/ADR-RES ovarian, 25.3%.
On to `CC(=O)n1nc(C(=O)OC(C)(C)c2ccccc2)c2ccccc21`, for which the growth is 95.3% with SR leukemia; 102% in the assay on RPMI-8226 leukemia; 95.4% in the assay with OVCAR-8 ovarian; 80.7% in the assay on OVCAR-5 ovarian; 93% in the assay on OVCAR-4 ovarian; 88.2% in the assay on SK-OV-3 ovarian. In addition, the growth in the assay on IGROV1 ovarian was 96.7%; in the assay on OVCAR-3 ovarian it was 101%; with HS 578T breast, 100%; in the assay on NCI/ADR-RES ovarian, 89.5%.
In the case of `C=CCOC(=O)Nc1cccn([C@H](Cc2ccccc2)C(=O)NCCC(C)C)c1=O`, the growth is 64.6% in the assay on SR leukemia; 85.9% with RPMI-8226 leukemia; 102% in the assay on OVCAR-8 ovarian; 117% in the assay on OVCAR-5 ovarian; 92.7% in the assay with OVCAR-4 ovarian; 103% in the assay on SK-OV-3 ovarian. The growth was 106% with IGROV1 ovarian, 119% with OVCAR-3 ovarian, 103% with HS 578T breast and 93.1% in the assay with NCI/ADR-RES ovarian.
In the case of `O=C(Nc1nc(-c2ccc(Cl)cc2)nc2c1sc(=S)n2-c1ccccc1)C(F)(F)F`, the growth in the assay on SR leukemia is 19.9%; in the assay on RPMI-8226 leukemia, 51.2%; in the assay with OVCAR-8 ovarian, 27.1%; with OVCAR-5 ovarian, 62.6%; in the assay with OVCAR-4 ovarian it was -53.5% (active); in the assay with SK-OV-3 ovarian, 25.2%. In addition, the growth in the assay with IGROV1 ovarian is 32.9%; in the assay on OVCAR-3 ovarian, 16.8%; with HS 578T breast, 11.5%; in the assay with NCI/ADR-RES ovarian, 32%.
Consider `Cc1ccc(Nn2c(SCC(=O)Nc3nc(-c4ccccc4)cs3)nc(C)c2C)cc1`, for which the growth with SR leukemia is 72.6%; in the assay with RPMI-8226 leukemia, 55.8%; in the assay on OVCAR-8 ovarian, 55.5%; in the assay on OVCAR-5 ovarian it was 81.8%; in the assay with OVCAR-4 ovarian it was 32%; in the assay on SK-OV-3 ovarian, 64.1%. The growth was 86% in the assay with IGROV1 ovarian, 78.5% in the assay on OVCAR-3 ovarian, 106% in the assay with HS 578T breast and 34.4% with NCI/ADR-RES ovarian.
For the compound `COC(=O)[C@]1(C)CCC[C@]2(C)[C@H]3C[C@H]4C(C(C)C)=C[C@]3(CC[C@H]21)[C@@H]1C(=O)CC[C@H](OCCC#N)[C@@H]14`, the growth in the assay with SR leukemia was 58.9%; in the assay with RPMI-8226 leukemia, 68%; in the assay with OVCAR-8 ovarian it was 99.2%; in the assay on OVCAR-5 ovarian, 129%; with OVCAR-4 ovarian, 77.3%; in the assay on SK-OV-3 ovarian it was 109%. The growth in the assay on IGROV1 ovarian was 67.3%; with OVCAR-3 ovarian, 81.5%; in the assay on HS 578T breast, 79.9%; with NCI/ADR-RES ovarian, 77.8%.

These data come from PubChem BioAssay (NCI).
